Compound activity (PubChem BioAssay)
GPR151 ag = activators of human GPR151. actives 1% (n = 650,000). activation, % at 11.2 µM. PathHunter beta-arrestin GPR151 cells, luminescence; in the data active means activation above about 4.9%
MITF primary = inhibitors of human MITF; O75030; AlphaScreen MITF homodimerization, bead proximity signal; inhibition, % at 2.6 µM; actives 0.91% (n = 650,000); AID 1259374; in the data active means inhibition above about 50%
Target sequence (O75030 whole entry, looked up): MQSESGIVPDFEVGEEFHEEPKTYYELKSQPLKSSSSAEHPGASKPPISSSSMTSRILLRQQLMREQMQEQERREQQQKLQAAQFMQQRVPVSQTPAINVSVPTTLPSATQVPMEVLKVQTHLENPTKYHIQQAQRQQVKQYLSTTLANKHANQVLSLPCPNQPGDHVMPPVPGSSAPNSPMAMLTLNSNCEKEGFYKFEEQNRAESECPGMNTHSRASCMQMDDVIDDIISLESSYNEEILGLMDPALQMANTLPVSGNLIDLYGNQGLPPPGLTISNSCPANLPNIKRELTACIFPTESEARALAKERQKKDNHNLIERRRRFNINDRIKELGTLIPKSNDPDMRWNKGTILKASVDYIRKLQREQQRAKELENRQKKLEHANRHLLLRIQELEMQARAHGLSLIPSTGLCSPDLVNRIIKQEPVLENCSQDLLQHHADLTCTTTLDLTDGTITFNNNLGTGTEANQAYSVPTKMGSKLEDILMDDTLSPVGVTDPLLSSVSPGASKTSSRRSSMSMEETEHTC
TEAD-YAP block = TEAD-YAP interaction inhibition; HEK-TIYL cells, TEAD-Gal4/YAP UAS-luciferase luminescence; inhibition, % at 9.12 µM; actives 1.4% (n = 640,000); AID 1259422; in the data active means inhibition above about 32%
FBW7 act = human FBW7 E3 ligase activation, primary screen. AlphaScreen FBW7–phospho-cyclin E peptide binding, activator screen. AID 1259310. normalized activity (activation), % at 26.1 µM. actives 0.13% (n = 650,000); in the data active means normalized activity above about 1.9%;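 further: purified mutant Fbw7 with reduced substrate affinity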
GPR151 conf act = human GPR151 activation, confirmation screen; 6,700 tested, under 10 active; shares compounds with GPR151 ag; activation, % at 11.2 µM; GPR151 PathHunter beta-arrestin cells, luminescence, 90 min; % of EA-reagent control over plate median;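 active means mean percent activation across replicates above the confirmation screen cutoff of 4.91%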
GPR119 ag = activates human GPR119 in a GPR151 counter-screen; AID 1508611; actives 0.3% (n = 6,700); shares compounds with GPR151 ag; GPR119 PathHunter beta-arrestin cells, luminescence, 90 min; 0 = compound-well median, 100 = enzyme-acceptor control; activation, % at 11.2 µM;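 active means mean percent activation in the counterscreen above 29.09%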;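 further: counterscreen on off-target GPR119 to flag nonselective hits from the GPR151 activator screen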
Hits are given with their value; ! = not confirmed by another sample. Most compounds without a hit are left out; they make up all but 3.5% or so of the library.

What do the screens show for `O=c1c2c3c(sc2nc2c4ccccc4c4nnnn4n12)CCCC3`?
GPR151 ag: inactive; MITF primary: inactive; TEAD-YAP block: inactive; FBW7 act: inactive

How did COc1ccc(C(=O)NC(c2ccccc2Cl)c2cc(Cl)c3cccnc3c2O)cc1 (centres undefined) do in these assays?
GPR151 ag: inactive; MITF primary: inactive; TEAD-YAP block: inactive; FBW7 act: inactive

Results for COC(=O)CCC(=O)Nc1ccc(Br)c(Cl)c1 ?
GPR151 ag: inactive; MITF primary: inactive; TEAD-YAP block: inactive; FBW7 act: inactive

Results for CC(C)n1c(Nc2ccnn2C)nc2c(Nc3ccc(N4CCOCC4)cc3)ncnc21 ?
GPR151 ag: 5.5; MITF primary: inactive; TEAD-YAP block: inactive; FBW7 act: inactive; GPR151 conf act: inactive; GPR119 ag: inactive

Results for NC(=O)c1ccc(-c2ccc(C(=O)NCCOc3ccccc3)s2)cc1 ?
GPR151 ag: inactive; MITF primary: inactive; TEAD-YAP block: inactive; FBW7 act: inactive

What do the screens show for `O=c1c(-c2cnn(-c3ccccc3)c2)coc2c(O)c(O)ccc12`?
GPR151 ag: inactive; MITF primary: inactive; TEAD-YAP block: inactive; FBW7 act: inactive

What do the screens show for `CCCN1C(=O)C(O)(CC(=O)c2ccccc2O)c2ccccc21` (centres undefined)?
GPR151 ag: 10.8; MITF primary: inactive; TEAD-YAP block: inactive; FBW7 act: inactive; GPR151 conf act: inactive; GPR119 ag: inactive

Results for COc1cc(NC(=O)c2ccc3nc(-c4csc5ccccc45)sc3c2)cc(OC)c1OC ?
GPR151 ag: inactive; MITF primary: inactive; TEAD-YAP block: inactive; FBW7 act: inactive

What do the screens show for `CCOC(=O)c1cnc2cc(C(F)(F)F)ccc2c1NCCc1ccc(OC)c(OC)c1`?
GPR151 ag: inactive; MITF primary: inactive; TEAD-YAP block: inactive; FBW7 act: inactive

What do the screens show for `Cc1ccccc1Cc1c(C)nc2nc(SCC(=O)NC(C)(C)C)nn2c1C`?
GPR151 ag: 16; MITF primary: inactive; TEAD-YAP block: inactive; FBW7 act: inactive; GPR151 conf act: inactive; GPR119 ag: inactive

What do the screens show for `O=C(Nc1cc(Oc2cccnc2)cc([N+](=O)[O-])c1)c1cc2nc(-c3ccccc3)cc(-c3ccccc3)n2n1`?
GPR151 ag: inactive; MITF primary: inactive; TEAD-YAP block: inactive; FBW7 act: inactive

Results for CC(C)c1nnc(NC(=O)COc2ccc(Br)cc2C(C)(C)C)s1 ?
GPR151 ag: inactive; MITF primary: inactive; TEAD-YAP block: inactive; FBW7 act: inactive

What do the screens show for `CCOc1ccccc1-n1c(=S)sc2c(=O)n(-c3ccccc3F)c(SCC(=O)Nc3cccc(OC)c3)nc21`?
GPR151 ag: inactive; MITF primary: inactive; TEAD-YAP block: inactive; FBW7 act: inactive

Results for Cc1ccc(Cn2c(SCc3ccccc3C)nc3ccsc3c2=O)cc1 ?
GPR151 ag: inactive; MITF primary: inactive; TEAD-YAP block: inactive; FBW7 act: inactive

Results for CC1CCCN(c2c(-c3ccc(Cl)cc3)c(=O)c2=O)C1 (centres undefined) ?
GPR151 ag: 5.9; MITF primary: inactive; TEAD-YAP block: inactive; FBW7 act: inactive; GPR151 conf act: inactive; GPR119 ag: inactive

How did Cc1ccc(OCC(=O)OCC(=O)c2ccccc2)cc1C do in these assays?
GPR151 ag: 10; MITF primary: inactive; TEAD-YAP block: inactive; FBW7 act: inactive; GPR151 conf act: inactive; GPR119 ag: inactive

Results for CCOC(=O)c1c(NC(=O)c2ccc(S(=O)(=O)N3CCCC(C)C3)cc2)sc2c1CCN(C)C2 (centres undefined) ?
GPR151 ag: inactive; MITF primary: inactive; TEAD-YAP block: inactive; FBW7 act: inactive

Results for CCCCNC(=O)C1C2C=CC3(CN(Cc4ccccc4Cl)C(=O)C13)O2 (centres undefined) ?
GPR151 ag: 5.7; MITF primary: inactive; TEAD-YAP block: inactive; FBW7 act: inactive; GPR151 conf act: inactive; GPR119 ag: inactive

How did COCCn1nnnc1C(C(C)C)N1CCc2ccccc21 (centres undefined) do in these assays?
GPR151 ag: inactive; MITF primary: inactive; TEAD-YAP block: inactive; FBW7 act: inactive

Results for CCOC(=O)c1ccc(NC(=S)Nc2ccccn2)cc1 ?
GPR151 ag: 5.0!; MITF primary: inactive; TEAD-YAP block: inactive; FBW7 act: inactive; GPR151 conf act: inactive; GPR119 ag: inactive

How did N#Cc1cc2c(=O)n3ccccc3nc2n(-c2cccc(Br)c2)c1=O do in these assays?
GPR151 ag: inactive; MITF primary: inactive; TEAD-YAP block: inactive; FBW7 act: inactive

What do the screens show for `COc1cc(CN2CCNC(=O)C2CC(=O)N(C)Cc2ccno2)cc(OC)c1` (centres undefined)?
GPR151 ag: 6.1; MITF primary: inactive; TEAD-YAP block: inactive; FBW7 act: inactive; GPR151 conf act: inactive; GPR119 ag: inactive

What do the screens show for `O=C(Cn1c(=O)oc2cc(S(=O)(=O)N3CCc4ccccc43)ccc21)NC1CCCC1`?
GPR151 ag: 7.5; MITF primary: inactive; TEAD-YAP block: inactive; FBW7 act: inactive; GPR151 conf act: inactive; GPR119 ag: inactive

Results for CSc1ccc(-c2cc(=O)c3ccccc3o2)cc1 ?
GPR151 ag: inactive; MITF primary: inactive; TEAD-YAP block: inactive; FBW7 act: inactive

How did O=C(Nc1ccc(N2CCN(Cc3ccccc3)CC2)cc1)c1ccco1 do in these assays?
GPR151 ag: inactive; MITF primary: inactive; TEAD-YAP block: inactive; FBW7 act: inactive

What do the screens show for `COc1cc(/C=C2\SC(=Nc3ccc(F)cc3)NC2=O)cc(OC)c1OC`?
GPR151 ag: inactive; MITF primary: inactive; TEAD-YAP block: inactive; FBW7 act: inactive

How did COc1ccccc1-n1cc(C(=O)NCC(=O)Nc2ccc(F)cc2)c2ccccc2c1=O do in these assays?
GPR151 ag: inactive; MITF primary: inactive; TEAD-YAP block: inactive; FBW7 act: inactive

Results for O=C(Nc1ccc(-c2nc3ccccc3o2)cc1)c1cc(I)ccc1Cl ?
GPR151 ag: 7.4; MITF primary: inactive; TEAD-YAP block: inactive; FBW7 act: inactive; GPR151 conf act: inactive; GPR119 ag: inactive

Results for CC(C)n1c(Nc2ccccc2)nc2c(NCCc3ccc(O)cc3)ncnc21 ?
GPR151 ag: 6.1; MITF primary: inactive; TEAD-YAP block: inactive; FBW7 act: inactive; GPR151 conf act: inactive; GPR119 ag: inactive

How did C/C(CC(=O)Nc1ccccc1Cl)=N\NC(=O)c1ccncc1 do in these assays?
GPR151 ag: 9.1; MITF primary: inactive; TEAD-YAP block: inactive; FBW7 act: inactive; GPR151 conf act: inactive; GPR119 ag: inactive

Results for CSc1ccccc1NC/C=C/c1ccc([N+](=O)[O-])o1 ?
GPR151 ag: inactive; MITF primary: inactive; TEAD-YAP block: inactive; FBW7 act: inactive

What do the screens show for `CCC1Sc2cc(S(=O)(=O)CCC(=O)NCc3cccnc3)ccc2NC1=O` (centres undefined)?
GPR151 ag: 7.5; MITF primary: inactive; TEAD-YAP block: inactive; FBW7 act: inactive; GPR151 conf act: inactive; GPR119 ag: inactive

How did O=C(O)c1c(Br)sc(-c2ccccc2)c1-c1ccccc1 do in these assays?
GPR151 ag: 7.1; MITF primary: inactive; TEAD-YAP block: inactive; FBW7 act: inactive; GPR151 conf act: inactive; GPR119 ag: inactive

What do the screens show for `COc1cccc(CCNC(=O)C2CC23CCN(Cc2cccc(OCCO)c2)CC3)c1` (centres undefined)?
GPR151 ag: inactive; MITF primary: inactive; TEAD-YAP block: inactive; FBW7 act: inactive
